Results filed as inconclusive are left out. Calls of active or inactive are those of the source. Calls come from the whole dose curve; as a rule, active = well fitted inhibition curve with a large enough effect; inconclusive = small, poorly fitted or top-dose-only effect; inactive = flat fitted curve, though single readings scatter.
These compounds were tested on astro (assay: Drug repurposing screens with cells derived from glioblastoma tumor samples (AID 1345199; note: nearly all actives have a fitted effect of over 40% in size)). Conditions: viability, ATP luminescence, 48 h; series mostly up to 45.9 µM; activity, negative = cell killing: at the top concentration.
Experimental: CD133+ cells were isolated from GBM patient biopsies and cultured as neurospheres. Neurospheres from four patients were used to screen the NCATS pharmaceutical collection (NPC) library of approved drugs and bioactive compounds. […] The neurospheres were incubated with drugs for 48 hours in 1536-well format, then assayed with an ATP content cell viability assay. […] These hits were cherry picked to confirm activity in the four original GBM lines screened plus three other slower growing GMB lines (unable to yield enough cells for a full primary screen). Variable activities of the confirmed primary hits in the different GBM patient lines were observed. The patient line 206 responded to the greatest number of compounds and line 923 responded to the least amount of active compounds.
% is set by controls: 0 for no effect and ±100 for the full control effect; potency is the fitted concentration of half-maximal effect.

Row | Structure (SMILES) | activity, negative = cell killing | Potency
1 | NCCC(O)(P(=O)(O)O)P(=O)(O)O | -15.3% (inactive) | –
2 | CCCC1O[C@@H]2C[C@H]3[C@@H]4CCC5=CC(=O)C=C[C@]5(C)[C@H]4[C@@H](O)C[C@]3(C)[C@]2(C(=O)CO)O1 (stereo not given in full) | -13.4% (inactive) | –
3 | C[C@@H]1CN(CCCn2c3ccccc3c3ccccc32)C[C@H](C)N1 | – | 12.6 µM (active)
4 | COC(=O)[C@H]1[C@H]2C[C@H]3c4[nH]c5ccccc5c4CCN3C[C@H]2CC[C@@H]1O | -18% (inactive) | –
5 | Cc1cc(N)c2cc(NC(=O)Nc3ccc4nc(C)cc(N)c4c3)ccc2n1 | – | 35.5 µM (active)
6 | CCN(CC)CCNC(=O)COc1ccc(Cl)cc1 | -2.28% (inactive) | –
7 | C[C@]12CC[C@H]3[C@@H](CCC4=CC(=O)CC[C@@]43C)[C@@H]1CC[C@@H]2C(=O)CO | -13.2% [at 21.2 µM] (inactive) | –
8 | CC(=O)OCC(=O)[C@@]1(O)[C@H](C)C[C@H]2[C@@H]3CCC4=CC(=O)C=C[C@]4(C)[C@@]3(F)[C@@H](O)C[C@@]21C | – | inactive
9 | CCN(CC)CCOc1ccc(C(O)(Cc2ccc(Cl)cc2)c2ccc(C)cc2)cc1 (stereo not given) | – | 22.4 µM (active)
10 | CCC(=O)c1c(O)cc(O)cc1O | -20.3% (inactive) | –
11 | C[C@]12CC[C@@H]3c4ccc(O)cc4CC[C@H]3[C@@H]1C[C@@H](O)[C@@H]2O | -27.4% (inactive) | –
12 | Nc1cc(Cl)c(NC2=NCCN2)c(Cl)c1 | -1.17% (inactive) | –
13 | CCCCCC=CCC=CCCCCCCCC(=O)OCC | -1.5% (inactive) | –
14 | Oc1ccc(Cl)c2cccnc12 | -13.2% (inactive) | –
15 | C[C@H](O)C(=O)Nc1c(I)c(C(=O)NC(CO)CO)c(I)c(C(=O)NC(CO)CO)c1I | -8.16% [at 21.2 µM] (inactive) | –
16 | COc1cccc2c1C(=O)c1c(O)c3c(c(O)c1C2=O)C[C@@](O)(C(C)=O)C[C@@H]3O[C@H]1C[C@H](N)[C@H](O)[C@H](C)O1 | – | 1.12 µM (active)
17 | C/C=C/c1ccc(OC)cc1 | -16.6% (inactive) | –
18 | Cc1cccn2c(=O)c(-c3nnn[nH]3)cnc12 | -12.7% (inactive) | –
19 | OCc1ccccc1O | 0.47% (inactive) | –
20 | CN=C(NC#N)NCCSCc1csc(N=C(N)N)n1 | 3.38% (inactive) | –

Row | Structure (SMILES) | activity, negative = cell killing | Potency
21 | C[C@@H]1C[C@H]2[C@@H]3CCC4=CC(=O)C=C[C@]4(C)[C@@]3(F)[C@@H](O)C[C@]2(C)[C@H]1C(=O)CO | -15.5% (inactive) | –
22 | Cc1c(C(C)C)c(=O)n(-c2ccccc2)n1C | -16.2% (inactive) | –
23 | CC[C@@H](CO)NCCN[C@@H](CC)CO | -18% [at 21.2 µM] (inactive) | –
24 | CC(CCc1ccccc1)NCC(O)c1ccc(O)c(C(N)=O)c1 (stereo not given) | -9.79% (inactive) | –
25 | CC(C)(C)CC(C)(C)c1ccc(O)c(Cc2ccc(Cl)cc2Cl)c1 | – | 22.4 µM (active)
26 | Cc1c(C(N)=O)cc([N+](=O)[O-])cc1[N+](=O)[O-] | -2.88% (inactive) | –
27 | CC(Cc1ccccc1)(NC(=O)CN)c1ccccc1 (stereo not given) | -16.5% (inactive) | –
28 | CCCn1c(=O)[nH]c(=O)c2[nH]cnc21 | 5.29% (inactive) | –
29 | N[C@H](CO)C(=O)O | -4.99% (inactive) | –
30 | CCCCC(CC)CN=C(N)NC(N)=NCCCCCCN=C(N)NC(N)=NCC(CC)CCCC (stereo not given) | – | 11.2 µM (active)
31 | CC[C@H](C)C(=O)O[C@H]1CCC=C2C=C[C@H](C)[C@H](CC[C@@H]3C[C@@H](O)CC(=O)O3)[C@H]21 | – | 2 µM (active)
32 | OC[C@@H](O)[C@@H](O[C@@H]1O[C@H](CO)[C@H](O)[C@H](O)[C@H]1O)[C@H](O)[C@@H](O)CO | -12.1% (inactive) | –
33 | CCCCN1CCCC1C(=O)Nc1c(C)cc(C)cc1C (stereo not given) | -14.5% (inactive) | –
34 | CC(=O)OCC(=O)NCCCOc1cccc(CN2CCCCC2)c1 | – | inactive
35 | C[C@H](CCC(=O)O)[C@H]1CC[C@H]2[C@@H]3C(=O)C[C@@H]4CC(=O)CC[C@]4(C)[C@H]3CC(=O)[C@]12C | -5.78% (inactive) | –
36 | CC(C)(C(=O)c1cccnc1)c1cccnc1 | -17.9% [at 21.2 µM] (inactive) | –
37 | CC(=O)N(O)CCCCCNC(=O)CCC(=O)N(O)CCCCCNC(=O)CCC(=O)N(O)CCCCCN | -20.5% [at 21.2 µM] (inactive) | –
38 | O=C(OCC(O)CO)c1ccccc1Nc1ccnc2cc(Cl)ccc12 (stereo not given) | -20.9% [at 21.2 µM] (inactive) | –
39 | O=C1OC2(c3ccc(O)cc3Oc3cc(O)ccc32)c2ccccc21 | – | inactive
40 | Oc1ccc(Cl)cc1Sc1cc(Cl)ccc1O | – | 7.94 µM (active)

Reference: PubChem BioAssay (NCATS)
